# Screening results: PubChem, several laboratories
# ABCB6 inh 2: blocks the human ABCB6 transporter. K562-ABCB6 porphyrin accumulation, flow cytometry, 1 h; hits give low values. fluorescence ratio to DMSO, % at 10 µM. actives 0.19% (n = 360,000). AID 602162;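 active means fluorescence ratio to DMSO below 75%, the collection mean minus 3 SD; inconclusive means too few cells collected in the well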;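 further: signal is porphyrin accumulated inside mitochondria; 100% equals median channel fluorescence of DMSO control wells; lower ratio means ABCB6 inhibition with less porphyrin fluorescence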
# MLLE-PAM2 inh: inhibitors of microRNA-mediated deadenylation, human PABP1 MLLE binding | actives 0.36% (n = 360,000) | inhibition, % at 20 µM | GST-MLLE / FITC-PAM2 fluorescence polarization | P11940 | AID 588489; in the data active means inhibition above about 35%, passing the limit was not always enough;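 further: plate controls were DMSO wells with GST-MLLE for no effect and wells lacking GST-MLLE protein for full effect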
# Target sequence (P11940 whole entry, looked up): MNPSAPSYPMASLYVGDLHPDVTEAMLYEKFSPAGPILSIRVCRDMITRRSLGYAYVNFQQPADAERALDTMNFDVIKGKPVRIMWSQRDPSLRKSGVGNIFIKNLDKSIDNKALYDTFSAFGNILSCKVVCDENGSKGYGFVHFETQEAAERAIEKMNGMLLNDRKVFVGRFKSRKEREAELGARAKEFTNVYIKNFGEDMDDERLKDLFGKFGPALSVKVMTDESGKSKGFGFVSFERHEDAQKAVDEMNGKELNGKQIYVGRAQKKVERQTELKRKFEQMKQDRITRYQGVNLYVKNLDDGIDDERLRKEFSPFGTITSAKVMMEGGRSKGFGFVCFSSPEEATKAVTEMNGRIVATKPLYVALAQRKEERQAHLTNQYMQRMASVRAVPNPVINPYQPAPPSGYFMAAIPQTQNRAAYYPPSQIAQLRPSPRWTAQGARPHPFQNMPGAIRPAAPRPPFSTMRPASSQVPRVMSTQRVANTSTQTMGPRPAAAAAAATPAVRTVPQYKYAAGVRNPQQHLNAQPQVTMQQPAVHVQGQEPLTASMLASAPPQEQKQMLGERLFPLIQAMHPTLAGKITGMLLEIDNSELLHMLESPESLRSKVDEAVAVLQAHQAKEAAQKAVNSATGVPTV
# PABP FP inh: blocks human PABP binding to poly(A) RNA. fluorescence polarization. calls only at 35 µM. actives 1% (n = 290,000). AID 2014;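 further: calls also rest on retests at 20 µM and on dose response follow-up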
# PHOSPHO1 block: PHOSPHO1 (human) inhibition; inhibition, % at 13.3 µM; actives 1.1% (n = 290,000); Q8TCT1; AID 1565; recombinant PHOSPHO1, absorbance phosphatase assay; in the data active means inhibition above about 60%
# AI-2 QS modul: modulators of Vibrio harveyi AI-2 quorum sensing system | Vibrio harveyi JMH597 AI-2 luminescence/OD600 ratio, 9 h; hits give low values; strain lacks LuxN and CqsS sensors; 0 = neutral-control median | activity change, % at 7.5 µM | actives 0.4% (n = 300,000) | AID 2094; in the data active means activity change below about -75%, passing the limit was not always enough; inconclusive means no clear call, values can overlap the other calls;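 further: luminescence divided by OD600 gain over 9 h not by final OD600 alone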
# eIF4H FP inh: inhibitors of RNA binding by human eIF4H | Q15056 | eIF4H fluorescence polarization binding assay | inhibition, % at 35 µM | actives 0.94% (n = 290,000);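 further: calls also rest on retests at 20 µM and on dose response follow-up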
# * marks the source's active call; other numbers are inactive results; i = inactive; ? = inconclusive; . = no result shown; + = active, no number. Sampled rows, rich in hits. Any-hit rate of the full collection: about 2.6%. Unless noted, how the calls were made is not given here.
SMILES,ABCB6 inh 2,MLLE-PAM2 inh,PABP FP inh,PHOSPHO1 block,AI-2 QS modul,eIF4H FP inh
COc1ccc(OC)c(S(=O)(=O)N2CCN(C(=O)c3cc(C4CC4)nn3-c3ccccc3)CC2)c1,94.0,67.8*,.,.,.,.
C/C=C/c1ccc(OCCCCNCc2ccco2)c(OC)c1,96.0,0.7,+,8.4,38.0,8.0*
O=C(Nc1nnc([C@@H]2C[C@H](O)[C@@H](CO)O2)s1)Nc1ccc(F)cc1F,100.0,4.4,.,.,.,.
COCCNC(=O)c1cc2c(c(-c3cccc(C#CC(C)(C)O)c3)n1)[C@@H](CCO)N(S(=O)C(C)(C)C)C2 (stereo not given in full),109.0,-7.1,.,.,.,.
Cc1ccc2c(c1)S/C(=C\c1cccc[n+]1C)N2CCO,177.0,-144.3,+,.,19.2,-5.6
COc1ccc(C(=O)C[n+]2ccc3ccccc3c2C)cc1,102.0,5.5,+,-0.3,11.6,90.6*
COc1cc(C(=S)N2CCCCC2)ccc1O,96.0,38.1*,i,33.7,.,-5.7
CCCNC(=O)NCCc1c(C)[nH]c2ccccc12,105.0,53.5*,i,6.4,19.2,-1.7
O=C1C(Cl)=C(NC(=O)c2ccccc2)C(=O)C(Cl)=C1NC(=O)c1ccccc1,102.0,57.4*,i,35.6,4.9,0.4
O=C(NC(=S)NCCO)c1cn(-c2ccccc2)nc1-c1ccccc1,103.0,50.1*,i,30.6,-3.9,-4.4
CCOC(=O)N1CCc2[nH]c3ccc(C)cc3c2C1,103.0,56.0*,i,21.3,1.5,6.2
COc1cccc(-n2nnnc2S(C)(=O)=O)c1,90.0,10.9,i,1.7,-86.9*,8.0
Cc1ccc(-c2ccc(/C=N/N3C(=O)C4C5C=CC(CC5)C4C3=O)o2)c([N+](=O)[O-])c1 (stereo not given),98.0,18.5,+,-6.8,-33.0,52.7*
Cc1ccc(C(O)c2ncc(-c3ccc(F)cc3)[nH]2)cc1F (stereo not given),100.0,-5.7,.,.,.,.
CCCCN(C)S(=O)(=O)c1ccc(C(=O)Nc2nnc(C3=COCCO3)o2)cc1,91.0,2.2,i,-3.9,34.9,22.4
Cc1ccc(-n2c(-c3cc(-c4ccco4)[nH]n3)n[nH]c2=S)c(Br)c1,94.0,-75.5,+,18.8,11.9,?
COc1ccccc1Cn1c(-c2ccco2)nc2nc3ccccc3nc21,110.0,-32.8,.,.,5.6,.
O=C(COC(=O)c1ccccc1)Nc1ncc([N+](=O)[O-])s1,99.0,-14.7,.,.,.,.
NC(Cc1ccc(Cl)cc1)c1csc(Nc2ccc(-c3ccccc3)nn2)n1 (stereo not given),96.0,4.2,.,.,.,.
CCCCCC#CCC#CCC#CCC#CCCCC(=O)O,.,.,i,79.4*,26.5,84.8*
O=c1ccc2[n+]([O-])c3ccc(O)cc3oc-2c1,103.0,36.1,?,1.0,-417.8*,?
CCOC(=O)c1c(-c2cccs2)csc1NC(=O)c1ccco1,96.0,-8.3,i,6.3,22.8,6.8
O=C1CC(c2ccccc2)Sc2nc3ccccc3n21 (stereo not given),101.0,-36.1,i,16.2,-19.2,-2.5
OC[C@@H]1CN(Cc2ccc3c(c2)OCO3)C[C@H](n2cnc3c(NC4CC4)ncnc32)O1,96.0,0.4,.,.,.,.
N=c1c(C(=O)NCCc2ccccc2)cc2c(=O)n3ccccc3nc2n1Cc1ccco1,97.0,0.4,i,39.2,27.1,92.8*
SMILES,ABCB6 inh 2,MLLE-PAM2 inh,PABP FP inh,PHOSPHO1 block,AI-2 QS modul,eIF4H FP inh
CCn1c(-c2ccc(F)cc2)n[nH]c1=S,92.0,-15.7,i,-9.8,21.7,-14.3
Cc1ccc(C(=O)NCC(=O)Nc2ccccc2C(F)(F)F)cc1,103.0,6.5,i,-1.4,-3.6,-0.8
NC1=Nc2cccc3cccc1c23,190.0,-28.8,+,15.9,19.3,92.4
COC(=O)/C=C1\S/C(=N/N=C/c2ccco2)NC1=O,113.0,-5.8,+,18.4,8.6,60.8*
Cc1ccc(C(=O)CSc2ncn[nH]2)cc1,88.0,14.2,i,97.1*,20.0,8.0
CCOc1ccc(N/C(=C(/C(Cl)=C(Cl)Cl)[N+](=O)[O-])n2cncn2)cc1,.,.,i,20.4,24.5,8.5
COC(=O)c1ccccc1CSc1nsc(/C=C/N(C)C)c1C#N,97.0,-75.0,+,-144.0,10.3,59.9
COc1ccc(N=C2NN=C(c3c(C)[nH]c4ccccc34)CS2)cc1,99.0,-124.7,i,-12.3,11.2,1.5
O=C(CCN1C(=O)/C(=C/c2ccco2)SC1=S)Nc1ccc(C(=O)O)c(O)c1,98.0,-7.8,+,33.0,8.3,86.2*
COCCNC(=O)C1(C)CCCN(C(=O)c2ccc(-c3ccccc3)cc2)C1 (stereo not given),96.0,-8.4,.,.,.,.
CCOC(=O)c1c(NC(=S)NC)sc2c1CC(C)(C)SC2,100.0,8.7,i,-3.4,10.4,52.4*
Cc1cccc(C)c1C(O)c1ncc(-c2cccc3ccccc23)[nH]1 (stereo not given),97.0,10.6,.,.,.,.
Nc1cc2nc3ccccc3oc-2cc1=O,122.0,12.2,+,43.0,.,92.5
CC1(C(=O)Nc2ccc3c(c2)OCO3)Cc2c(-c3cccc(C(N)=O)c3)ccnc2O1 (stereo not given),104.0,-2.7,.,.,.,.
COc1cc(CN2C[C@@H](CO)O[C@@H](n3cnc4c(NCCCO)ncnc43)C2)cc(OC)c1OC,100.0,12.2,.,.,.,.
CC(=O)Nc1ccc(S(=O)(=O)NCCSc2ccccn2)cc1,89.0,-73.0,+,25.6,22.6,60.0*
O=C(O)CN1C(=O)/C(=C\c2cc(Br)ccc2OCc2ccc(Cl)cc2Cl)SC1=S,103.0,12.3,+,.,27.7,88.5*
Cc1ccc2cc(C(c3nnnn3C(C)(C)C)N3CCCC3)c(=O)[nH]c2c1C (stereo not given),.,.,i,93.7*,.,-7.8
